# HTT aggregate – reduces HttQ103-GFP aggregates in PC12 cells. 220,000 tested, 1.1% active. Potency, µM (titrated, usually from 46.1 µM), inactives show at the highest dose activity change, negative = inhibition, hits mostly inhibitors. PC12 HttQ103-GFP aggregates, Acumen cytometry, 40 h; note: potency is the fitted concentration of half-maximal effect; % is set by controls: 0 for no effect and ±100 for the full control effect; nearly all actives have a fitted effect of over 60% in size
#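 Using laser scanning cytometry, GFP-positive aggregates were counted after lysis of PC12 cells induced with 100 nM tebufenozide to express HTT exon 1 Q103–GFP. Compounds were tested in titration.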
# NPSR antagonist – neuropeptide S receptor (human) antagonism, cAMP; Q6W5P4; CHO-NPSR cells, cAMP TR-FRET, antagonist mode; Potency, µM (top dose mostly 38.3 µM), for inactives: at the highest dose activity change, negative = inhibition, actives largely listed as inhibitors; 220,000 tested, 1% active; AID 1461; note: potency is the fitted concentration of half-maximal effect; % is set by controls: 0 for no effect and ±100 for the full control effect; nearly all actives have a fitted effect of over 50% in size
# Target sequence (Q6W5P4 whole entry, looked up): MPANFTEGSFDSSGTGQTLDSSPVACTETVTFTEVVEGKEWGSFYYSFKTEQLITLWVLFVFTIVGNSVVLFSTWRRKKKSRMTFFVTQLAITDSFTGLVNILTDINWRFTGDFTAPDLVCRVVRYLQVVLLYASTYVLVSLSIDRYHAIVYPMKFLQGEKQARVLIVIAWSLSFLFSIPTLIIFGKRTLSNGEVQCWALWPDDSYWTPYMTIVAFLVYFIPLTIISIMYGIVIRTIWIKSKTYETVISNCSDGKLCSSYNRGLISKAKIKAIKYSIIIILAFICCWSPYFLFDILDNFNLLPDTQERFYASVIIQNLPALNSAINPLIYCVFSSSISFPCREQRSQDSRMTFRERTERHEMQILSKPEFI
# IMPase inh – membrane-permeable compound that blocks inositol monophosphatase; CHO-M1 cells, IP1 accumulation, HTRF TR-FRET ratio; inhibition (IP1 accumulation), % at 46.1 µM; 120,000 tested, under 10 active; AID 901; active = well fitted curve in the direction sought with a large enough effect in the signal ratio, not every such curve was filed as active; inconclusive = small, poorly fitted or top-dose-only effect, or a change in a side signal; inactive = no such curve, though single readings can be large or run the other way; the % refers to the signal ratio;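 note: cells stimulated with carbachol in lithium chloride buffer; plate controls were DMSO basal wells for no effect and reference inhibitor wells for full effect; higher means more IMPase inhibition seen as more IP1 and lower FRET ratio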
#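 In this qHTS, compounds (final up to 46 uM) act on CHO-M1 cells that are then activated through the M1 receptor with carbachol, in pH 7.4 buffer containing 50 mM LiCl, for 30 min. IP1 accumulation is quantified by the IP-One immunoassay.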
# HTT ATP protect – Huntington cell model cytoprotection by ATP luminescence; PC12 HTT-Q103 induced, cytoprotection, ATP luminescence, 40 h; Potency, µM (top dose mostly 56.4 µM), for the others: cytoprotection (ATP increase), actives largely listed as activators; 230,000 tested, 0.14% active; AID 1471; note: potency is the fitted concentration of half-maximal effect; % of control where 0% means no effect; nearly all actives have a fitted effect of over 45% in size
#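 Stable PC12 Q103-GFP cells in serum-supplemented, phenol red-free DMEM; induction by tebufenozide at 100 nM final; compound dose series; cell viability quantified luminescently from ATP.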
# IMPase Li inh – membrane-permeable IMPase blocker, potentiated with lithium; CHO-M1 cells, IP1 TR-FRET (IP-One), carbachol + lithium; Potency, µM (titrated, usually from 59.4 µM), for inactives: at the highest dose activity, negative = IMPase inhibition, actives largely listed as inhibitors; 210,000 tested, 0.35% active; AID 1457;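 note: IP1 builds up when IMPase is blocked and the TR-FRET signal falls; potency is the fitted concentration of half-maximal effect; plate controls were basal vehicle for no effect and high inhibitor control for full effect; nearly all actives have a fitted effect of over 50% in size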
#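 Readout is a homogeneous TR-FRET IP1 immunoassay (Ex 320, Em 665 and 620), where raised cytosolic IP1 lowers signal. Cells were CHO-M1 treated 30 min at 37C with test compounds plus a little lithium; AC50 values came from Hill-equation fitting.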
# PNC assembly inh – blocks assembly of the perinucleolar compartment; PC3M PTB-GFP, PNC prevalence imaging, 16 h; hits give low values; activity change (PNC), negative = inhibition, % at 10 µM; 140,000 tested, 3.1% active;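 active = readout at or below -70, meaning at least 70% loss of cells showing the perinucleolar compartment, a nuclear body marking cancer cells; inconclusive = readout between -30 and a set limit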;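 note: plate controls were DMSO wells for no effect and camptothecin positive control wells for full effect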
#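 Read-out is percentage of cells bearing a perinucleolar compartment, from automated 20x imaging of fixed, Hoechst-stained PC3M PTB-GFP cells. Cells were seeded 4 h, then exposed 16 h to compound (23 nl of library stock) in duplicate plates.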
# An asterisk follows results filed as active; ? = inconclusive; / = no result given; [ ] = remark or other dose. Only some compounds are listed: those with a hit (about 3.4% of all), similar ones and a draw of the others. Unless noted, calls come from the whole dose curve; as a rule, active = well fitted curve in the direction sought with a large enough effect; inconclusive = small, poorly fitted or top-dose-only effect, or another doubt; inactive = no such curve, though single readings can be large; an effect the other way counts as inactive or inconclusive.
SMILES,HTT aggregate,NPSR antagonist,IMPase inh,HTT ATP protect,IMPase Li inh,PNC assembly inh
Cc1cc(C(=O)N/N=C/c2cc([N+](=O)[O-])ccc2O)c2ccccc2n1,7.1µM*,-5%,/,32%[10 µM],4%,-8
COCCNC(=S)Nc1cc(OC)c(OC)cc1C#N,2%[9.22 µM],-11%,/,-19%,-5%,/
CCCc1nc(SCC(=O)Nc2cc(C)on2)c2ccccc2n1,29%,30%[46.1 µM],-20,-5%[10 µM],?,17
COc1cc(C(C(=O)NC(C)(C)C)N(Cc2ccc3c(c2)OCO3)C(=O)c2cnccn2)cc(OC)c1OC (stereo not drawn),7%,-9%[46.1 µM],5,-4%,43%[38.3 µM],-21
C=CCC1(NC(C)c2ccccc2)CCCCC1 (stereo not drawn),7%,10%,/,-2%[10 µM],2%,-113*
COc1ccc2c(c1)C(=O)[C@@H](O)[C@H](c1ccc(OC)c(Br)c1)O2,-19%,-23%,/,-65%,10%,-115*
CC(C)c1c(O)ccc2c1CCC1[C@@](C)(C=O)CCC[C@@]21C (stereo partly drawn),/,/,/,-297%,13%,/
Cn1c(=O)c2[nH]c(/N=N\N3CCN(CCO)CC3)nc2n(C)c1=O,/,/,/,6%[10 µM],1%,/
Oc1ccccc1/C=N/Nc1nccnc1Cl,?,5%[46.1 µM],-1,-82%[10 µM],37%[38.3 µM],-88*
CC(O)CNc1cc(N)c([N+](=O)[O-])cc1[N+](=O)[O-] (stereo not drawn),-9%,0%,/,28%[0.074 µM],-7%,-17
O=C(NC(Nc1nc2ccc([N+](=O)[O-])cc2s1)(C(F)(F)F)C(F)(F)F)c1ccccc1Cl,0.32µM*,7.9µM*,15,-61%[10 µM],22%,-119*
CNC(=O)c1cc2cc(OC)ccc2oc1=N,-6%,2%[46.1 µM],-9,-2%,-5%[38.3 µM],18
COC(=O)CCCNC(=O)c1ccc2[nH]c(C)c(C)c2c1,1.3µM*,-3%,/,-11%,7%,/
COc1cccc(C(=O)CSc2nc3ccccc3n2CC(=O)N(C(C)C)C(C)C)c1,-6%,-12%[46.1 µM],-6,2%[10 µM],0%,-100*
CC(Cn1cnc2ccccc21)C(=O)O (stereo not drawn),5%,0%[46.1 µM],-12,?,1%,-100*
COC(=O)c1cc(Cl)c(NC(=O)/C=C/c2ccc(OC)cc2)cc1OC,13%,-6%,/,14%[10 µM],-2%,-113*
CCC(=O)N1CC23C=CC(CC2CC12CCCCC2)O3 (stereo not drawn),4%,-7%[46.1 µM],-13,15%,-3%[38.3 µM],-124*
FC(F)(F)c1nc(=S)c2ccccc2[nH]1,-21%,?,/,12%,3.2µM*,/
N=c1n(CC(=O)c2ccc([N+](=O)[O-])cc2)c2ccccc2n1Cc1ccccc1,?,-19%,-1,-17%[10 µM],6%,-9
COc1ccc(NC(=O)N(C2CCCCC2)C(C)c2cccnc2)c(OC)c1 (stereo not drawn),16%,-22%[46.1 µM],10,-9%,6%[38.3 µM],-85*
COc1cc(C(=O)OC2CC[C@]3(C)C4CCC5[C@]6(O)CC(O)[C@]7(O)C(CN8CC(C)CCC8[C@]7(C)O)[C@]6(O)C[C@@]53O[C@]24O)cc(OC)c1OC (stereo partly drawn),/,/,/,/,20%,/
C#CCCCCCCCCCCCC(O)CC(O)CO (stereo not drawn),/,/,/,-91%,17%,/
Cc1sc2cc3c(c(C(=O)c4ccccc4)[n+]2c1C)-c1cccc2cccc-3c12,8.9µM*,?,/,/,37%,16
O=C(c1cccs1)N1CCc2c([nH]c3ccccc23)C1c1ccc(Cl)cc1 (stereo not drawn),-16%,10µM*,3,-33%,7%[38.3 µM],-19
O=C(Nc1ccc(-c2nc3cc(Cl)ccc3o2)cc1)c1cc2ccccc2o1,/,/,-5,/,/,/
CCNC(=O)C(C)Oc1ccc(Cl)cc1Cl (stereo not drawn),3%,17%,/,-16%,10%,/
CN(C)C(=O)c1ccc(-c2ccc3ncnc(N(C)Cc4ccco4)c3c2)cc1,/,/,/,-48%,12%,/

# Assay outcomes as filed in PubChem.
